Rows were chosen to be rich in hits. Some 3.5% of all compounds tested hit in one or more screens of this group.
FBW7 act – activators of human E3 ligase FBW7 | normalized activity (activation), % at 26.1 µM | 650,000 tested, 0.13% active | AlphaScreen FBW7–phospho-cyclin E peptide binding, activator screen; in the data active = normalized activity above about 1.9%;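 note: purified mutant Fbw7 with reduced substrate affinity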
TEAD-YAP block – TEAD-YAP interaction inhibition; HEK-TIYL cells, TEAD-Gal4/YAP UAS-luciferase luminescence; inhibition, % at 9.12 µM; 640,000 tested, 1.4% active; in the data active = inhibition above about 32%
GPR151 ag – activates the human receptor GPR151. Q8TDV0. PathHunter beta-arrestin GPR151 cells, luminescence. activation, % at 11.2 µM. 650,000 tested, 1% active; in the data active = activation above about 4.9%
Target sequence (Q8TDV0 whole entry, looked up): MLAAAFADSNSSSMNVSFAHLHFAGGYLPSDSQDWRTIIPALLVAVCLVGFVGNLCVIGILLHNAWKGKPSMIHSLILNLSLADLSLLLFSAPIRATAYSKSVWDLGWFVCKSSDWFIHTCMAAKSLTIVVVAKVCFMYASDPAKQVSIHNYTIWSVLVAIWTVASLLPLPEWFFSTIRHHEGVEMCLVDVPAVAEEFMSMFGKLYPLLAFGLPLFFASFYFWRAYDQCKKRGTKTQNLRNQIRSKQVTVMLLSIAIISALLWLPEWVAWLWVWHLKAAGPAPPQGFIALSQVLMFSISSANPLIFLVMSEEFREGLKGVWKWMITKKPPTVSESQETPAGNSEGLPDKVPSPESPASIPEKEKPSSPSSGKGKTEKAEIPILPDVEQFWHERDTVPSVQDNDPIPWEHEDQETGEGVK
MITF primary – human MITF inhibition, primary screen; inhibition, % at 2.6 µM; 650,000 tested, 0.91% active; AlphaScreen MITF homodimerization, bead proximity signal; AID 1259374; in the data active = inhibition above about 50%
MITF inh conf – confirmation of human MITF inhibitors | shares compounds with MITF primary | inhibition, % at 2.6 µM | 4,700 tested, 16% active | AlphaScreen MITF homodimerization, biotin/His-MITF beads;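 active = inhibition above a cutoff derived from the DMSO control wells, cut at about 28% in these data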;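 note: inhibitors lower the bead chemiluminescence by keeping MITF from dimerizing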
AS interf DR – optically interferes with AlphaScreen signal in dose response; shares compounds with MITF primary; AlphaScreen optical interference counterscreen, cell-free; IC50, µM; 480 tested, 6% active; AID 1259373; call rule not given here
AlphaScreen intf2 – counter-screen: compounds optically interfering with AlphaScreen; 4,700 tested, 7.6% active; inhibition, % at 2.6 µM; shares compounds with MITF primary; LysRS AlphaScreen counterscreen, signal interference, triplicate;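 active = inhibition above a cutoff derived from the DMSO control wells, cut at about 30% in these data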
Of the large screens only hits and unclear results are named; the others gave an inactive call (follow-up assays come after a bar, where shown).

COc1cccc(NC(=O)c2sc3nc(-c4ccccc4)cn3c2C)c1	none
N#Cc1ccc(Nc2ncc(Cl)c(Nc3ccccc3C(N)=O)n2)cc1	none
CSc1ccc(CC2(CCC(=O)N3CCc4sccc4C3)CCC(=O)N2)cc1 (stereo not drawn)	none
C=CCNS(=O)(=O)c1cc(C(=O)Nc2cc(Cl)cc(Cl)c2)ccc1F	none
CCCNC(CC(=O)Nc1ccc(OC)cc1)C(=O)O (stereo not drawn)	none
COc1cccc(CN2CCN(C(=O)C3CC3)[C@@H](C)C2)c1	MITF primary 62 | MITF inh conf inactive | AlphaScreen intf2 inactive
Cc1cccc(NC(=O)Cn2cnc3sc(C)cc3c2=O)n1	none
CCOc1cc(C2NC(=S)NC(C)=C2C(=O)OC)cc(Cl)c1O (stereo not drawn)	none
O=C(c1ccc2nc(-c3ccco3)c(-c3ccco3)nc2c1)N1CCSCC1	MITF primary 87 | MITF inh conf 72 | AS interf DR inactive | AlphaScreen intf2 inactive
CCOc1ccc(Nc2ccc3ccccc3n2)cc1	TEAD-YAP block 41
CC(=O)c1ccc(OCCCCN2CCN(C)CC2)cc1	MITF primary 52 | MITF inh conf inactive | AlphaScreen intf2 inactive
COc1ccccc1-c1nnc2sc(-c3cc(OC)c(OC)c(OC)c3)nn12	none
CCOC(=O)N1CCN(Cc2cn3ccccc3n2)CC1	MITF primary 61 | MITF inh conf inactive | AlphaScreen intf2 inactive
Cc1c(C(=O)N/N=C/c2ccc(O)c([N+](=O)[O-])c2)sc(N)c1C#N	none
O=C(CN1CCN(C(=O)CSc2ccc(F)cc2)CC1)c1cccs1	MITF primary 80 | MITF inh conf inactive | AlphaScreen intf2 inactive
CN1CCN(C(=O)c2ccc(-c3nc(Nc4ccccc4)c4ncn(-c5ccsc5)c4n3)cc2)CC1	none
CCOC(=O)C1CCCN(Cc2cccc(Br)c2)C1 (stereo not drawn)	MITF primary 53 | MITF inh conf 35 | AS interf DR inactive | AlphaScreen intf2 inactive
Cc1ccc(S(=O)(=O)Nc2ccc(Br)cc2)cc1S(=O)(=O)Nc1ccc(Br)cc1	MITF primary 53 | MITF inh conf inactive | AlphaScreen intf2 inactive
O=C(c1ccsc1)N1CCOc2ccc(CN3CCN(c4ccccc4)CC3)cc2C1	MITF primary 73 | MITF inh conf inactive | AlphaScreen intf2 inactive
COC(=O)c1ccc2c(=O)n(CCc3ccc(S(N)(=O)=O)cc3)c(SCC(=O)c3ccccc3)nc2c1	none
Cc1ccsc1/C=N/Nc1nc(=O)[nH]nc1C	MITF primary 60 | MITF inh conf 34 | AlphaScreen intf2 100
COc1ccc(CN2CCN(S(=O)(=O)c3ccc([N+](=O)[O-])cc3)CC2)cc1OCc1ccccc1	MITF primary 52 | MITF inh conf inactive | AlphaScreen intf2 inactive
O=C(Nc1ccc(Sc2nc3ccccc3s2)c(Cl)c1)c1cc(Br)cc(Br)c1O	none
COCCNC(=O)[C@@H]1C[C@H](NCc2ccc(C(C)C)cc2)CN1Cc1ccccc1Cl	none
CCS(=O)(=O)N1CCN(CC(=O)NC2CCCCC2)CC1	MITF primary 54 | MITF inh conf inactive | AlphaScreen intf2 inactive
O=C(c1ccc(Nc2nccc(-c3ccc4nc(C5CC5)[nH]c(=O)c4c3)n2)cc1)N1CCCC1	none
CN(CC(=O)Nc1cccc(F)c1)CC(=O)Nc1ccccc1Oc1ccccc1	MITF primary 70 | MITF inh conf inactive | AlphaScreen intf2 inactive
O=C1N[C@@H](Cc2ccccc2)C(=O)N2CCN(C(=O)NC3CCCCC3)C[C@H]12	MITF primary 76 | MITF inh conf 69 | AS interf DR inactive | AlphaScreen intf2 inactive
COC(=O)c1ccc(COc2ccc(S(=O)(=O)N3CCCC3)cc2[N+](=O)[O-])o1	none
Cn1c(CN2CCOCC2)nc(=O)c2ccccc21	MITF primary 53 | MITF inh conf inactive | AlphaScreen intf2 inactive
O=C(Oc1cccc(NC(=O)c2ccco2)c1)c1cccc(S(=O)(=O)N2CCOCC2)c1	none
Cc1ccc(CN2CCN(C3CCCCCC3)CC2)cc1	MITF primary 69 | MITF inh conf inactive | AlphaScreen intf2 inactive
O=C(O)c1cccc(NC(=S)N/N=C/c2ccccn2)c1	TEAD-YAP block 34, MITF primary 95 | MITF inh conf inactive | AlphaScreen intf2 inactive
CC(=O)c1ccc(NC(=O)CSc2nnc(C3CC3)n2C)cc1	none
O=C(Cn1cc2c(n1)CCCC2)N1CCc2ccccc2C1	none
COc1cc(CN2CCC(N3CCCC3)CC2)cc(OC)c1OC	MITF primary 58 | MITF inh conf inactive | AlphaScreen intf2 inactive
CC(=O)Nc1ccc(CNC2CCN(Cc3ccccc3)CC2)cc1	MITF primary 79.3 | MITF inh conf inactive | AlphaScreen intf2 inactive
Cc1ccccc1-n1nc2c(c1NC(=O)c1ccc(Br)cc1)CSC2	none
Cc1ccc(C(=O)N/C(=C\c2ccc(Br)cc2)C(=O)Nc2cccc(F)c2)cc1	none
Cc1cncc2c(S(=O)(=O)N3CC[C@@H](NC(=O)C(O)c4ccc(F)cc4F)C3)cccc12 (stereo partly drawn)	MITF primary 59 | MITF inh conf 58 | AS interf DR inactive | AlphaScreen intf2 inactive
CC1CN(CCCOc2ccc(Br)cc2Cl)CC(C)O1 (stereo not drawn)	MITF primary 58 | MITF inh conf inactive | AlphaScreen intf2 inactive
CCCOc1ccccc1/C=C1\SC(N)=NC1=O	none
Cc1cc(C)nc(NC(c2ccco2)c2ccc3cccnc3c2O)n1 (stereo not drawn)	none
CCCN1CCC(N2CCN(c3ccc([N+](=O)[O-])cc3)CC2)CC1	MITF primary 55 | MITF inh conf inactive | AlphaScreen intf2 inactive
CC1(C)C(=O)NCCN1C(=O)C1CCN(S(=O)(=O)c2ccc(F)cc2)CC1	MITF primary 68.5 | MITF inh conf inactive | AlphaScreen intf2 inactive
COc1ccc(-n2c(SCC(=O)/C(C#N)=C(\C)N)nc3ccccc32)cc1	MITF primary 70 | MITF inh conf inactive | AlphaScreen intf2 inactive
COc1ccccc1OCC#CCNC1CCCC1	MITF primary 55 | MITF inh conf inactive | AlphaScreen intf2 inactive
c1ccc(-c2nnc(-c3ccccc3)o2)cc1	none
Cc1oc(-c2ccc(Cl)cc2)nc1CS(=O)CC(=O)NC1CCCCCC1 (stereo not drawn)	none
CN(c1cccc(NS(=O)(=O)c2ccc([N+](=O)[O-])cc2)c1)S(C)(=O)=O	MITF primary 51 | MITF inh conf 34 | AS interf DR inactive | AlphaScreen intf2 inactive
CCC(C)NCCOCCOc1ccc(I)cc1 (stereo not drawn)	MITF primary 55 | MITF inh conf inactive | AlphaScreen intf2 inactive
O=C(Cc1cn(-c2ccc(Nc3ccncn3)nn2)c2ccccc12)NCc1nc2ccccc2[nH]1	none
CCNc1nc(Nc2ccc3c(c2)OCO3)c2[nH]cnc2n1	none
N[C@@H](C(=O)N[C@@H]1C(=O)N2C(C(=O)O)=C(CSC3CNNN3)CS[C@H]12)c1ccc(O)cc1 (stereo partly drawn) (tested in a mixture with another compound)	MITF primary 63.0 | MITF inh conf 72.5 | AS interf DR 0.668 | AlphaScreen intf2 inactive
CC(=O)c1cccc(-c2cnc3c(Nc4ccc(O)cc4)nccn23)c1	none
CC(=O)Nc1ccc(Nc2nc(Nc3ccc4ncccc4c3)nc3c2ncn3-c2ccsc2)cc1	none

Assay outcomes as filed in PubChem BioAssay.
